# About 83,000 compounds went through this panel and 20% of them were active in at least one assay; those are over-represented in the sample as a whole.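 Each cell line was grown in a 96-well plate and treated with one concentration of compound for 48 hours. Values below 10 were considered active.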 Values without a mark were called inactive. The source made the active and inactive calls.
# How the values were obtained:
# Assay in all cases: NCI-60 one-dose screen, 48 h (100 = growth as untreated, 0 = no growth, -100 = all killed)
# Details in all cases: 10 µM unless noted
# SK-MEL-2 melanoma = system: SK-MEL-2 melanoma
# SN12C renal = system: SN12C renal
# UO-31 renal = system: UO-31 renal
# TK-10 renal = system: TK-10 renal
# ACHN renal = system: ACHN renal
# CAKI-1 renal = system: CAKI-1 renal
# A498 renal = system: A498 renal
# CCRF-CEM leukemia = system: CCRF-CEM leukemia
# MOLT-4 leukemia = system: MOLT-4 leukemia
Compound,growth (SK-MEL-2 melanoma),growth (SN12C renal),growth (UO-31 renal),growth (TK-10 renal),growth (ACHN renal),growth (CAKI-1 renal),growth (A498 renal),growth (CCRF-CEM leukemia),growth (MOLT-4 leukemia)
O=C(COc1ccccc1)N1N=C(c2ccc(Cl)cc2)CC1c1c[nH]c2ccccc12 (stereo not given),85.3%,62.7%,25.7%,93.6%,60.8%,46%,72.1%,11.3%,-8.31% (active)
CCOP(=O)(CCN1CCN(CCCCCOc2cc3c(cc2OC)C(=O)N2CCC[C@H]2C=N3)CC1)OCC,33.6%,79%,28.3%,148%,99.9%,57.3%,89.2%,11%,19.9%
CCOC(=O)c1ccccc1NC(c1ccccc1)c1ccc2cccnc2c1O (stereo not given),50.9%,35.2%,21%,37.3%,14.4%,15.9%,38.4%,9.7% (active),12.6%
Cc1cccc(NC(=O)c2sc3nc4c(cc3c2N)CCC4)c1C,26.3%,41.2%,43.4%,35%,48.4%,30.5%,8.64% (active),10.7%,22.6%
Nc1c(C(=O)Nc2cccc(C(F)(F)F)c2)sc2nc3c(cc12)CCCCC3,39.4%,2.78% (active),-39.8% (active),-16.2% (active),-67.4% (active),16.2%,-21.8% (active),61.9%,83%
COc1ccc(S(=O)(=O)N2CCN(c3cc4c(cc3F)c(=O)c(C(=O)O)cn4C3CC3)CC2)c(OC)c1,105%,90.7%,53.2%,96.8%,94.9%,81.8%,75.1%,86.5%,69.3%
COc1cc(NC(=O)CSc2nc3ccc(C)cc3c(=O)n2-c2ccccc2)cc(OC)c1OC,86.5%,92.8%,51%,104%,90.2%,88.4%,62.7%,83.9%,59.2%
COc1cc(NC(=O)CCl)ccc(=O)c1,74.3%,71.7%,64.3%,35.4%,74.7%,31%,85.7%,39.7%,50.1%
COc1cccc(NC(=O)Cn2cc3c(=O)oc4ccccc4c3n2)c1,101%,103%,88.5%,111%,116%,95.6%,87.2%,102%,111%
CC(=O)OC[Si](C)(C)c1ccccc1,126%,99.6%,94.9%,107%,106%,92.1%,103%,108%,112%
CCCCC[C@@H]1Cc2cc(O)c(C(=O)O)c3c2[C@H](C[C@@]2(CCCO2)O3)O1,67.4%,104%,44.7%,129%,108%,102%,133%,94.5%,62.6%
COc1ccc(/C=C/C(=O)c2ccc(NC(=O)CN3CCN(c4cc5c(cc4F)c(=O)c(C(=O)O)cn5C4CC4)CC3)cc2)cc1,117%,95.9%,90.5%,106%,114%,93%,112%,102%,101%
Clc1ccc(/C=C/c2nc(N3CCOCC3)c3nc(Cl)c(Cl)cc3n2)cc1,110%,94.1%,76.7%,107%,51.5%,109%,106%,106%,88%
CC(=O)OCC1OC(OCC2OC(OC(C)=O)C(OC(C)=O)C(OC(C)=O)C2OC(C)=O)C(OC(C)=O)C(OC(C)=O)C1OC(C)=O (stereo not given),107%,95.1%,95.4%,106%,94.7%,94.7%,87%,99.6%,104%
COc1ccc(/C=C/c2cc(N3CCOCC3)c3cc(F)c(F)cc3n2)cc1OC,45%,44.4%,18.2%,31.9%,26.4%,8.6% (active),54.8%,12.3%,9.14% (active)
COc1ccc(-c2nc(-c3ccccc3)c(-c3ccccc3)n2C2CC2)cc1OC1CCCCC1,87.3%,73.3%,62.9%,92.3%,53.8%,58.4%,63.7%,30.5%,32.7%
CCOC(=O)[C@H](CSSc1ncnc2cc[nH]c12)NC(=O)[C@@H](C)c1ccc2cc(OC)ccc2c1,23%,29.8%,13.4%,13.8%,24.9%,16%,49.9%,12.7%,3.42% (active)
O=C(Nc1cccc(C(F)(F)F)c1)Nc1ccc(OCc2nnc(-c3ccccc3)o2)c(F)c1,67.8%,52.8%,26.9%,60.2%,6.63% (active),36.9%,43.5%,8.15% (active),17%
Cc1sc(N=Nc2ccc(N(C)C)cc2)[n+]([O-])c1C,114%,96.7%,82.4%,104%,104%,110%,88.1%,104%,103%
CC(=O)Nc1ccc(S(=O)(=O)NC(CCC(=O)Nc2ccc(Cl)cc2)C(=O)O)cc1 (stereo not given),107%,102%,62.1%,95.8%,75.7%,83%,58.3%,88%,110%
CCCCCCCCCCCCCCCCCCOc1cccc(CCOP(=O)(O)OCC[N+](C)(C)C)c1,90.4%,91.1%,91.5%,36.5%,95.8%,55.3%,99.2%,–,104%
C[C@]12CC[C@@H]3c4cc(O)c(O)cc4CC[C@H]3[C@@H]1CC[C@@H]2O,-16.8% (active),50.7%,41.4%,87.5%,42.9%,33.3%,100%,–,29.1%
CCCCCCCCCCCCNC(=S)N/N=C/c1ccc(Cl)c(Cl)c1,99.8%,101%,89.2%,143%,94.9%,101%,112%,–,93.8%
COc1cccc2cc(-c3cc4ccccc4[nH]3)c(=NC(=O)c3ccc(Cl)cc3)oc12,83.3%,83.8%,58.4%,96.6%,51.5%,53.8%,64.9%,–,61.5%
Nc1c(C(=O)Nc2ccccc2)sc2nc3c(cc12)CCC3,86%,85%,80.9%,96%,96%,81.5%,80.7%,89.7%,90.3%
CCCC(C(=O)OCC)C(C)OC(=O)OCC (stereo not given),94.7%,101%,80.1%,98%,107%,96.3%,118%,–,89.8%
CCC1CCc2nc3sc(C(=O)Nc4ccccc4F)c(N)c3cc2C1 (stereo not given),52.1%,89.8%,77.5%,73.7%,69.4%,53.2%,44.7%,–,40%
CCNC(=O)C1CCCN1C(=O)C(CCCN=C(N)N)NC(=O)C(CC(C)C)NC(=O)C(CC(C)C)NC(=O)C(Cc1ccc(O)cc1)NC(=O)C(CO)NC(=O)C(Cc1c[nH]c2ccccc12)NC(=O)C(Cc1cnc[nH]1)NC(=O)C1CCC(=O)N1 (stereo not given),102%,112%,93.7%,110%,97%,84.9%,98%,54.5%,86.5%
CC(=O)Nc1nc(C(=O)N2N=C(C)/C(=C/c3ccc(Cl)cc3)C2=O)cs1,90.5%,105%,82.4%,123%,108%,100%,117%,99.6%,91.7%

# — PubChem BioAssay (NCI)
